The panel holds about 79,000 compounds, 15% with a hit somewhere; the sample as a whole holds those more often. Values without a mark were called inactive. The source made the active and inactive calls. No stated cut-off is given here; in the data, active means growth inhibition above about 70%; inactive means the rest.
Assays:
[1] = NCI Yeast Anticancer Drug Screen. Data for the rad50 strain (AID 155);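 further: 0% = growth of vehicle-only cultures of the same strain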; details: S. cerevisiae rad50 strain growth inhibition, active compounds read high
Summary of the method: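 Compounds were tested on a yeast strain with an engineered DNA damage repair alteration; the reported value is growth inhibition normalised to vehicle treatment.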

[2] = NCI Yeast Anticancer Drug Screen. Data for the mec2-1 strain (AID 157); details: S. cerevisiae mec2-1 strain, active compounds read high
Summary of the method: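 Compounds were applied to mec2-1 yeast cells. Their growth was then compared with that of vehicle-treated cultures to give growth inhibition.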

[3] = NCI Yeast Anticancer Drug Screen. Data for the sgs1 mgt1 strain (AID 161);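 further: 0% = growth of cultures given vehicle only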; details: S. cerevisiae sgs1 mgt1 strain, active compounds read high
Summary of the method: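 Compounds are added to genetically altered yeast, and growth is compared with cultures given vehicle alone to give percent inhibition.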

[4] = NCI Yeast Anticancer Drug Screen. Data for the cln2 rad14 strain (AID 165);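 further: 0% = growth equal to vehicle treated cultures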; details: S. cerevisiae cln2 rad14 strain, active compounds read high
Summary of the method: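 Strain: cln2 rad14 yeast, altered in cell cycle control and DNA damage repair. Read-out: growth inhibition vs vehicle.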

[5] = NCI Yeast Anticancer Drug Screen. Data for the bub3 strain (AID 167); details: S. cerevisiae bub3 mutant strain, active compounds read high
Summary of the method: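 Growth of a checkpoint-deficient yeast mutant is measured after compound exposure. Values represent inhibition relative to vehicle.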

[6] = NCI Yeast Anticancer Drug Screen. Data for the mlh1 rad18 strain (AID 175); details: S. cerevisiae mlh1 rad18 strain growth inhibition, active compounds read high
Summary of the method: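 A repair-deficient yeast strain is exposed to test compound, and growth is scored relative to vehicle-treated controls.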

[7] = at 5.0 µM (retest, dose inferred, filed as 0.5)
[8] = at 50.0 µM (retest, dose inferred, filed as 5.0)

| Compound | growth inhibition [1, 7] | growth inhibition [1, 8] | growth inhibition ([1]; at 50.0 µM) | growth inhibition [2, 7] | growth inhibition [2, 8] | growth inhibition ([2]; at 50.0 µM) | growth inhibition [3, 7] | growth inhibition [3, 8] | growth inhibition ([3]; at 50.0 µM) | growth inhibition [4, 7] | growth inhibition [4, 8] | growth inhibition ([4]; at 50.0 µM) | growth inhibition [5, 7] | growth inhibition [5, 8] | growth inhibition ([5]; at 50.0 µM) | growth inhibition [6, 7] | growth inhibition [6, 8] | growth inhibition ([6]; at 50.0 µM) |
| --- | --- | --- | --- | --- | --- | --- | --- | --- | --- | --- | --- | --- | --- | --- | --- | --- | --- | --- |
| COC(=O)c1cn(NS(=O)(=O)c2ccc(OC)cc2)cc1C(=O)OC | -6% | 8% | 16.4% | -5% | 4% | 6.65% | -6% | 14% | 29.8% | -1% | 0% | 33.9% | -5% | 8% | -1.9% | -5% | 6% | 20.9% |
| COc1cccc2c1C1c3ccccc3Sc3cccc(c31)O2 (configuration not stated) | 6% | 3% | 5.2% | 6% | 3% | 18.3% | 4% | 3% | 19.6% | 1% | -21% | 40.2% | -1% | -2% | 43.9% | 4% | 1% | 21.1% |
| Brc1cc2c(c(Br)c1Br)C(Br)(Br)C(c1ccccc1)=N2 | 6% | 80% (active) | 73.3% (active) | 10% | 85% (active) | 58.1% | 25% | 85% (active) | 78.6% (active) | 3% | 32% | 60.4% | 1% | 90% (active) | 27.6% | 13% | 89% (active) | 75.3% (active) |
| Oc1cccc2ccc(SSc3ccc4cccc(O)c4n3)nc12 | 99% (active) | 95% (active) | 92.2% (active) | 100% (active) | 95% (active) | 95.7% (active) | 94% (active) | 95% (active) | 93% (active) | 85% (active) | 87% (active) | 74.8% (active) | 96% (active) | 95% (active) | 90.5% (active) | 93% (active) | 93% (active) | 93.3% (active) |
